Growth data for nine molecules are collected here from PubChem BioAssay (NCI).

Assay in all cases: NCI-60 one-dose screen, 48 h (100 = growth as untreated, 0 = no growth, -100 = all killed)
Common to all, as to details: 10 µM unless noted

The test system of test [1] is SK-MEL-2 melanoma.
Test [2] relates to EKVX NSCLC.
For test [3], the system named is SN12C renal.
The subject of test [4] is UO-31 renal.
Test [5] deals with TK-10 renal.
In test [6] the test system is ACHN renal.
Test [7] has as its system CAKI-1 renal.
In test [8] the test system is A498 renal.
In test [9] the test system is CCRF-CEM leukemia.
The subject of test [10] is MOLT-4 leukemia.
Test [11] has as its system RPMI-8226 leukemia.
Test [12] deals with SK-OV-3 ovarian.
For test [13], the system named is IGROV1 ovarian.
The subject of test [14] is OVCAR-3 ovarian.
Test [15] deals with HS 578T breast.
The test system of test [16] is NCI/ADR-RES ovarian.
Test [17] concerns OVCAR-8 ovarian.
In test [18] the test system is OVCAR-4 ovarian.
The test system of test [19] is OVCAR-5 ovarian.

About 83,000 compounds went through this panel and 20% of them were active in at least one assay; those are over-represented in the sample as a whole.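 How to read the values: 0–100, growth inhibition (40 = 60% inhibited); 0, no net growth; -100 to 0, cell death (-40 = 40% of starting cells died; -100 = all dead).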 A number with no mark means an inactive call. Calls of active or inactive are those of the source. The calls were made as follows: active = growth percent below 10; inactive = the rest.

As to `COc1ccc2c(c1)[nH]c(=O)c1c3cccnc3cn21`, the growth in test [1] is 68.9%; in test [2], 63.2%; in test [3] it was 13.4%; in test [4], 41%; in test [5] it was 61.8%; in [6] it was 30.5%. The growth in [7] is -14.4% (active); in [8], -3.48% (active); in [9], 23.1%; in test [10], 25.1%; in test [11], 32%; in [12], 11.9%. For the same molecule, the growth in test [13] was 20.2%; in [14] it was 23.8%; in [15], 49.6%; in test [16], 0.176% (active).
In the case of `Cc1cccc(NC(=O)CSc2nc3ccccc3[nH]2)c1`, the growth in test [1] is 109%; in [2], 93.4%; in [3], 98.8%; in test [4], 75%; in [5] it was 106%; in [6], 97.5%. Further, the growth in test [7] was 82.6%; in [8], 53.4%; in test [9], 102%; in [10], 102%; in [11] it was 99.8%; in test [17], 103%. Besides, the growth is 93.2% in test [18]; 95.9% in [12]; 97.6% in test [13]; 107% in [14]; 90.7% in test [15]; 98.4% in test [16].
For the molecule `Cn1c(I)c(C#C[Si](C)(C)C)c(=O)n(C(=O)c2ccccc2)c1=O`, the growth in [1] is 81%; in [2], 91.2%; in test [3], 51%; in test [4], -78.4% (active); in [5], 43.6%; in test [6], 11.5%. In addition, the growth in [7] was 40.9%; in test [8] it was 105%; in test [9] it was -57.5% (active); in [10] it was -69.9% (active); in [11] it was -9.86% (active); in [18], 39.5%. For the same molecule, the growth was 101% in test [12], 14.2% in [14], 41% in test [15] and 88.1% in test [16].
As for `COC(=O)/C=C1\S/C(=N\NS(=O)(=O)c2ccc(C)cc2)N(c2ccccc2)C1=O`, the growth was 107% in test [1]; 100% in test [2]; 98.6% in test [3]; 90.8% in test [4]; 109% in [5]; 104% in [6]. Besides, the growth in [7] was 96.6%; in test [8], 80.6%; in test [9], 101%; in test [10] it was 93.9%; in [11] it was 106%; in [17], 99.8%. The growth in test [18] was 91%; in [12] it was 111%; in test [13], 103%; in [14], 105%; in test [15], 98.9%; in [16], 108%.
Turning to `N#Cc1nc(C#N)c(Sc2ccccc2)c(Sc2ccccc2)c1Sc1ccccc1`, the growth is -64.1% (active) in test [1]; 8.11% (active) in test [2]; 0.446% (active) in [3]; -72.1% (active) in test [4]; -36.8% (active) in [5]; -78% (active) in test [6]. The growth in test [7] was 17.7%; in [8] it was -14.1% (active); in test [9] it was -7.95% (active); in test [10], -19.2% (active); in test [11] it was 0.263% (active); in [19], -71.3% (active). Besides, the growth is -11.9% (active) in test [18]; -10.3% (active) in [12]; -67.9% (active) in test [13]; -87.7% (active) in [14]; 55.2% in [15]; 20.3% in [16].
Consider `C[C@@H]1N=C(c2ccc3ccccc3n2)Nc2nc3ccccn3c2C1=O`, for which the growth in test [1] is 109%; in [2] it was 77.7%; in test [3], 95.6%; in test [4], 70.1%; in test [5], 142%; in [6], 85.7%. Besides, the growth was 82.1% in test [7]; 108% in test [8]; 115% in [9]; 100% in test [10]; 93.8% in [11]; 101% in [17]. Moreover, the growth was 106% in [19]; 89.5% in test [18]; 66.3% in test [13]; 109% in [14]; 97.7% in test [15]; 93.6% in test [16].
With `CC1=C([Se]CC(OC(=O)[C@@H](CO)NC(=O)OC(C)(C)C)C(=O)NC(C)(C)C)C(=O)c2ccccc2C1=O` (some centres not stated), the growth was -79.1% (active) in test [1]; -56% (active) in test [2]; -100% (active) in [3]; -100% (active) in [4]; -100% (active) in test [5]; -100% (active) in [6]. Moreover, the growth in test [7] is -73.2% (active); in [8], 7.64% (active); in test [9], -29% (active); in [10], -31.6% (active); in test [11], -33.7% (active); in test [19] it was -100% (active). Moreover, the growth in test [18] is -100% (active); in test [12], -100% (active); in test [13] it was -100% (active); in test [14], -100% (active); in test [15] it was -37.1% (active); in test [16], -94.7% (active).
For the molecule `O=C(NCCc1ccc(O)c(O)c1)C12CC3CC(CC(C3)C1)C2`, the growth in [1] was 66.7%; in test [2], 111%; in test [3], 96.7%; in [4], 66.2%; in test [5], 90.3%; in [6] it was 90.7%. Moreover, the growth in test [7] is 51.5%; in [8], 101%; in test [9], 23.7%; in test [10], 72.9%; in test [11], 22.5%; in [17], 95.6%. For the same molecule, the growth in [18] was 87.3%; in test [12], 86.7%; in [13] it was 56.1%; in test [14], 86%; in [15] it was 83.3%; in test [16], 61.1%.
Consider `CS(=O)(=O)c1ccc(Nc2nc(N[C@H]3CCCC[C@H]3N)nc3cc[nH]c(=O)c23)cc1`, for which the growth in test [1] was -40% (active); in test [2], 13.5%; in test [3], 3.77% (active); in [4], 108%; in test [5], 44.6%; in [6], 95.2%. The growth in [7] was 90.7%; in test [8], 51.8%; in [9], 3.99% (active); in [10], 3.74% (active); in [17] it was 13.6%; in [19] it was -6.49% (active). The growth is -3.9% (active) in test [18]; 32.8% in [12]; 1.3% (active) in test [13]; -45.2% (active) in [14]; 22.2% in test [15].
